SMILES strings stand for the structures. Unmarked numbers belong to inactive results. Records with an inconclusive call do not appear. The source made the active and inactive calls. Unless noted, the call rests on the fitted dose curve; in most records, active means well fitted curve in the direction sought with a large enough effect in the repeat runs; inconclusive means weak or mixed curves; inactive means no such curve, though single readings can be large; an effect the other way counts as inactive or inconclusive.

A short description of assay [1]: qHTS assay to identify small molecule agonists of the androgen receptor (AR) signaling pathway in the presence of an antagonist - cell viability counter screen (AID 1259379).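 Further: MDA-kb2 human breast cancer cells carrying an MMTV luciferase reporter; series mostly up to about 92 µM; nearly all actives have a fitted effect of over 25% in size.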 The method, boiled down: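 Seed MDA-kb2 at 3,000 cells/well; incubate 5 hr, 37C, 0% CO2. Add nilutamide to 3.0uM final, then pin compounds at 15 concentrations. Incubate 16 hr. Add CellTiter-Fluor at 15 hr, read fluorescence after 1 hr.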

The nature of assay [2]: qHTS assay to identify small molecule antagonists of the estrogen receptor beta (ER-beta) signaling pathway - cell viability counter screen (AID 1259382).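 Further: HEK293T cells carrying ER-beta-UAS-bla reporter stimulated with estradiol; series mostly up to about 92 µM; nearly all actives have a fitted effect of over 55% in size.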 The method, boiled down:
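In this multiplexed counter screen, cells were seeded at 2,000 per well in medium with 2% charcoal-stripped FBS and incubated 6 hr before compound and 1nM final E2 were added. Sixteen hours later, ATP-based luminescence reported viability.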

The target of assay [3] is Estrogen receptor (Homo sapiens) (UniProt P03372). As to the kind of experiment: qHTS assay to identify small molecule agonists of the estrogen receptor alpha (ER-alpha) signaling pathway in the presence of an antagonist (AID 1259383; calls by dose curve; further: top concentration of the series differs between compounds; nearly all actives have a fitted effect of over 15% in size). In a few lines: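 Stably transfected VM7Luc4E2 reporter cells, kept 5 days in charcoal-stripped serum, received ICI-182,780 at 10.0nM final before compound addition. Following 22hr incubation at 37C and 5% CO2, luciferase signal was read by luminescence.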
Sequence of Estrogen receptor (Homo sapiens) (P03372 whole entry, looked up): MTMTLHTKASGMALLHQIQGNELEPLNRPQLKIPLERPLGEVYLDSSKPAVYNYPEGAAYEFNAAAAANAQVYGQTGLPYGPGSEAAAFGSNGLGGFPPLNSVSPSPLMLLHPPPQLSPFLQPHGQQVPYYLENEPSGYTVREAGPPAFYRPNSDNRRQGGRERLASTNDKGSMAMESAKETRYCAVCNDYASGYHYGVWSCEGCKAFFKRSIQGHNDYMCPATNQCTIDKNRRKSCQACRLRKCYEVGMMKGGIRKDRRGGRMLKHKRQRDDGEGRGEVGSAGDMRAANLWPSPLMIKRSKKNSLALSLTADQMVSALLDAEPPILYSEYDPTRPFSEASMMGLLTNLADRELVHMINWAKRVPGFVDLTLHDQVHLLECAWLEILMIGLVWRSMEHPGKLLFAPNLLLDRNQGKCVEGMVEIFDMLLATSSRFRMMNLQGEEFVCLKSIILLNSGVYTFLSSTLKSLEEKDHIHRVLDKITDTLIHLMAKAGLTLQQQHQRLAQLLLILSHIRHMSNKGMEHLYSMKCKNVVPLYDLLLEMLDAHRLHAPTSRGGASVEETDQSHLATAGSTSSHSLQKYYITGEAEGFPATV

Assay [4] is described as follows: qHTS assay to identify small molecule agonists or antagonists of the thyroid stimulating hormone receptor (TSHR) signaling pathway - wild type cell line counter screen (AID 1259384; calls by dose curve). The method, boiled down: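 Wild-type Hek293 cells, 800/well, 18 h at 37C, then compound with Ro20-1724 for 30 min RT. cAMP by HTRF (cAMP-d2/anti-cAMP cryptate), 1 h RT, fluorescence read. 15 concentrations, triplicates.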

The target in assay [5] is Thyrotropin receptor (Homo sapiens) (UniProt P16473). As to the kind of experiment: qHTS assay to identify small molecule antagonists of the thyroid stimulating hormone receptor (TSHR) signaling pathway (AID 1259385; calls by dose curve; further: nearly all actives have a fitted effect of over 20% in size). The method, boiled down: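 TSHR-HEK293 cells (800/well) plated 18 h, then compounds with Ro20-1724 and TSH at 1.5 ng/mL final, 30 min at room temperature. cAMP quantified by HTRF (cAMP-d2/anti-cAMP-cryptate, 1 h); 15 concentrations in triplicate.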
Sequence of Thyrotropin receptor (Homo sapiens) (P16473 whole entry, looked up): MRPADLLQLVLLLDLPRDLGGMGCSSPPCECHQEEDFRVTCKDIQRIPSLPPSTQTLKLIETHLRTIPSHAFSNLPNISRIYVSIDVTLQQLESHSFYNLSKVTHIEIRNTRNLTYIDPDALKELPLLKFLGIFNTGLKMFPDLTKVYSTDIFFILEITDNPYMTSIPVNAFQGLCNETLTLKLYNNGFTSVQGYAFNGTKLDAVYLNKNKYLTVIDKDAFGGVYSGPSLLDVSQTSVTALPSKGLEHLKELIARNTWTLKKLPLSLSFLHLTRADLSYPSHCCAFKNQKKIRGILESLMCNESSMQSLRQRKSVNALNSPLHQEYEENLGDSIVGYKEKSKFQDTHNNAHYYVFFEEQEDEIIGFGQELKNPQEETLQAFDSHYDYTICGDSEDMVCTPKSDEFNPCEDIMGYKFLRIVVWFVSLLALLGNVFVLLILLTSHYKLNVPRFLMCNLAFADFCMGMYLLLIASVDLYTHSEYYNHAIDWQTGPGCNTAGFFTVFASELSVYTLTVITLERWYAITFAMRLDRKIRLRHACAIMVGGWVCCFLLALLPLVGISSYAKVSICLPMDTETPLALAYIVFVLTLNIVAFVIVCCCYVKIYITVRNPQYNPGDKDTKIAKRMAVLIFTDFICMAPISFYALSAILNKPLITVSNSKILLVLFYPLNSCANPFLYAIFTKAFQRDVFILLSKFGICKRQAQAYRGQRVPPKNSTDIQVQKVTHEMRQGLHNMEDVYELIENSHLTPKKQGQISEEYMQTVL

Assay [6] in a line: qHTS assay to identify small molecule agonists of the estrogen receptor alpha (ER-alpha) signaling pathway in the presence of an antagonist - cell viability counter screen (AID 1259386).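 Further: series mostly up to about 92 µM; cells exposed to compounds for 22 h at 37 °C before the viability read; nearly all actives have a fitted effect of over 30% in size.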 The method, boiled down: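 Viability counter screen using VM7Luc4E2 (full-length ER-alpha, four ERE-luciferase). The cells were treated with compounds alongside ICI-182,780 10.0nM for 22hr, and live-cell protease fluorescence was quantified with CellTiter-Fluor.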

In assay [7] the target is Progesterone receptor (Homo sapiens) (UniProt P06401). As to the kind of experiment: qHTS assay to identify small molecule agonists of the progesterone receptor (PR) signaling pathway (AID 1346784; calls by dose curve; further: nearly all actives have a fitted effect of over 30% in size; further: potency means the concentration at half of the fitted maximal effect). The method, boiled down: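 Using charcoal-stripped serum (2%) to limit endogenous steroids, PR-UAS-bla HEK 293T cells received compounds for 16 hr at 37C after 6 hr plating; beta-lactamase FRET fluorescence was recorded following 2 hr substrate loading at room temperature.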
Sequence of Progesterone receptor (Homo sapiens) (P06401 whole entry, looked up): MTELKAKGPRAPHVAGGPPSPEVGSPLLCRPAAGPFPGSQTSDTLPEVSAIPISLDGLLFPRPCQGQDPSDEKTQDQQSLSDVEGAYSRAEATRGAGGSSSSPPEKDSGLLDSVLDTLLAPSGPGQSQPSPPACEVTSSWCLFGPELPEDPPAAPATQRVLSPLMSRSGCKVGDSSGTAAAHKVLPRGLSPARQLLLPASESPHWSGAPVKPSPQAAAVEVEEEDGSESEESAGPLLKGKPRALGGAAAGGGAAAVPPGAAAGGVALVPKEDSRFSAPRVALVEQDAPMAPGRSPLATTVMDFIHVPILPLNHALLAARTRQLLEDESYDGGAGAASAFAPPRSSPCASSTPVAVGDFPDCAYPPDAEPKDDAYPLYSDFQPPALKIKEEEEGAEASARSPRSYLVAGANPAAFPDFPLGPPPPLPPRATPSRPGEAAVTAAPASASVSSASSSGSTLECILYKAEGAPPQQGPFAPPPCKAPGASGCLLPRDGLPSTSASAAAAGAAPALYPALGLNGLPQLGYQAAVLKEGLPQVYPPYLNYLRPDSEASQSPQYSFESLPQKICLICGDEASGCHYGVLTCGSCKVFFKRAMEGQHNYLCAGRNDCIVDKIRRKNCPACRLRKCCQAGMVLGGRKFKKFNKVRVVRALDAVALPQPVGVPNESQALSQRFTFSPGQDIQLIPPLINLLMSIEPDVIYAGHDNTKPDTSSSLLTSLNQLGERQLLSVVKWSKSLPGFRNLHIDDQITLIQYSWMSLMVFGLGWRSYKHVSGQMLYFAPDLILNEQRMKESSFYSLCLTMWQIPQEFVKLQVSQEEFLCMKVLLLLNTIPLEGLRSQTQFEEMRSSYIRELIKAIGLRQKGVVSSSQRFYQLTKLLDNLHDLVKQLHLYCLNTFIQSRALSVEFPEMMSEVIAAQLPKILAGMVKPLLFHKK

Assay [8] has the same target. As to the kind of experiment: qHTS assay to identify small molecule antagonists of the progesterone receptor (PR) signaling pathway (AID 1346795; active means well fitted inhibition curve with a large enough effect in the signal ratio in the repeat runs, not every such curve was filed as active; the % refers to the signal ratio). In a few lines:
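Inhibition of R5020-induced (1 nM final) beta-lactamase reporter signal in PR-UAS-bla HEK293T cells was scored by FRET fluorescence after overnight (16 hr) compound treatment.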

Assay [9] in a line: qHTS assay to identify small molecule antagonists of the progesterone receptor (PR) signaling pathway - cell viability counter screen (AID 1346798). Further: series mostly up to about 92 µM; nearly all actives have a fitted effect of over 50% in size. The method, boiled down:
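ATP content as viability readout: CellTiter-Glo luminescence, 30 min room temperature, in PR-UAS-bla HEK293T cells after 16 hr compound/R5020 treatment at 37C and 5% CO2.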

Assay [10] can be described thus: qHTS assay to identify small molecule agonists of the progesterone receptor (PR) signaling pathway - cell viability counter screen (AID 1346799; calls by dose curve; further: nearly all actives have a fitted effect of over 45% in size). The method, boiled down: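 Cytotoxicity in PR-bla HEK293T cells: 16 h compound, 37C; CellTiter-Glo added post-FRET read; luminescence after 30 min RT.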
Assay [11] is described as follows: qHTS assay to identify small molecule antagonists of the TGF-beta/Smad signaling pathway - cell viability counter screen (AID 1346824). Further: nearly all actives have a fitted effect of over 50% in size. The method, boiled down:
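SBE-bla HEK 293T cells, incubated overnight, then compound plus 0.25 ng/mL TGF-beta1 (stock added) for 5 hr at 37 C. Viability was read in the same wells by CellTiter-Glo luminescence after 30 min at room temperature.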

Assay [12] can be described thus: qHTS assay to identify small molecule agonists of the TGF-beta/Smad signaling pathway - cell viability counter screen (AID 1346829). Further: top concentration of the series differs between compounds; nearly all actives have a fitted effect of over 45% in size. The method, boiled down:
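HEK 293T SBE-bla line, 5 hr compound exposure at 37 C, multiplexed CellTiter-Glo viability read by luminescence.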

Assay [13] is described as follows: qHTS assay to identify small molecule agonists of the TGF-beta/Smad signaling pathway (AID 1346859; active means well fitted activation curve with a large enough effect in the signal ratio in the repeat runs, not every such curve was filed as active; the % refers to the signal ratio; further: series mostly up to about 77 µM). In a few lines: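 Stable Smad binding element-beta-lactamase HEK 293T cells; 5 hr compound exposure at 37 C under 5% CO2; 2 hr room-temperature substrate step; fluorescence excited at 405 nm, collected at 460 nm and 530 nm.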
In assay [14] the target is Thyrotropin-releasing hormone receptor (Homo sapiens) (UniProt P34981). As to the kind of experiment: qHTS assay to identify small molecule antagonists of the thyrotropin-releasing hormone receptor (TRHR) signaling pathway (AID 1346877; active means well fitted inhibition curve with a large enough effect in the repeat runs, not every such curve was filed as active; further: series mostly up to about 51 µM). The method, boiled down: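 Following an 18 h incubation at 37 °C and a 2 h calcium dye load, TRHR-HEK293 cells were exposed to compound (5 min, room temperature) and challenged with TRH, 1 nM final.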
Sequence of Thyrotropin-releasing hormone receptor (Homo sapiens) (P34981 whole entry, looked up): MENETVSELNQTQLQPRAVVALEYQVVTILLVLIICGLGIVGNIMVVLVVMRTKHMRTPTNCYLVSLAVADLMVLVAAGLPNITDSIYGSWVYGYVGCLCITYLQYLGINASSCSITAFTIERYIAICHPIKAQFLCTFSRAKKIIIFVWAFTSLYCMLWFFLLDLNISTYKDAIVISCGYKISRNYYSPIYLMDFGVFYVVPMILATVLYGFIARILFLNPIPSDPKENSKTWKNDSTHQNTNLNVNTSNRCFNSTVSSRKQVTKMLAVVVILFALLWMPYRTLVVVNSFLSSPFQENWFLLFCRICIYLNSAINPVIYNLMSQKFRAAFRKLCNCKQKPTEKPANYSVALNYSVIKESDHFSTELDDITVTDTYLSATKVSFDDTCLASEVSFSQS

The target is the same in assay [15]. As to the kind of experiment: qHTS assay to identify small molecule agonists of the thyrotropin-releasing hormone receptor (TRHR) signaling pathway (AID 1346891; calls by dose curve;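 further: HEK293 cells expressing TRHR with calcium dye readout; series mostly up to about 58 µM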). In a few lines: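 In 1536-format, 1500 TRHR-Hek293 cells per well grew 18 h, took up calcium dye for 2 h at 37 °C, received compound, and were read kinetically; 15-point titrations, triplicates.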

A short description of assay [16]: Human pregnane X receptor (PXR) small molecule agonists, qHTS cell viability counter screen (AID 1346977). Further: nearly all actives have a fitted effect of over 50% in size. In a few lines:
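Readout is CellTiter-Fluor fluorescence from PXR-Luc HepG2 cells. Plated cells rested 5hr, then were treated with compounds for 24hr at 37C and 5% CO2, with reagent present during the last hour.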

Assay [17] in a line: qHTS assay to identify small molecule agonists of the estrogen receptor beta (ER-beta) signaling pathway - cell viability counter screen (AID 1259380). Further: nearly all actives have a fitted effect of over 30% in size. The method, boiled down: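 CellTiter-Glo read, 30 min RT, same wells as bla assay; cells ER-beta-UAS-bla HEK293T; 16 hr compound, 37C; medium 2% charcoal-stripped FBS.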
Assay [18] addresses Androgen receptor (Homo sapiens) (UniProt P10275). As to the kind of experiment: qHTS assay to identify small molecule agonists of the androgen receptor (AR) signaling pathway in the presence of an antagonist (AID 1259381; calls by dose curve; further: nearly all actives have a fitted effect of over 15% in size). The method, boiled down:
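Test compounds at 15 concentrations were incubated for 16hr with MDA-kb2 reporter cells in presence of 3.0uM nilutamide (final). Signal: ONE-Glo luciferase luminescence.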
On the % scale 0 is the no-effect control and ±100 the full control effect.

Sequence of Androgen receptor (Homo sapiens) (P10275 whole entry, looked up): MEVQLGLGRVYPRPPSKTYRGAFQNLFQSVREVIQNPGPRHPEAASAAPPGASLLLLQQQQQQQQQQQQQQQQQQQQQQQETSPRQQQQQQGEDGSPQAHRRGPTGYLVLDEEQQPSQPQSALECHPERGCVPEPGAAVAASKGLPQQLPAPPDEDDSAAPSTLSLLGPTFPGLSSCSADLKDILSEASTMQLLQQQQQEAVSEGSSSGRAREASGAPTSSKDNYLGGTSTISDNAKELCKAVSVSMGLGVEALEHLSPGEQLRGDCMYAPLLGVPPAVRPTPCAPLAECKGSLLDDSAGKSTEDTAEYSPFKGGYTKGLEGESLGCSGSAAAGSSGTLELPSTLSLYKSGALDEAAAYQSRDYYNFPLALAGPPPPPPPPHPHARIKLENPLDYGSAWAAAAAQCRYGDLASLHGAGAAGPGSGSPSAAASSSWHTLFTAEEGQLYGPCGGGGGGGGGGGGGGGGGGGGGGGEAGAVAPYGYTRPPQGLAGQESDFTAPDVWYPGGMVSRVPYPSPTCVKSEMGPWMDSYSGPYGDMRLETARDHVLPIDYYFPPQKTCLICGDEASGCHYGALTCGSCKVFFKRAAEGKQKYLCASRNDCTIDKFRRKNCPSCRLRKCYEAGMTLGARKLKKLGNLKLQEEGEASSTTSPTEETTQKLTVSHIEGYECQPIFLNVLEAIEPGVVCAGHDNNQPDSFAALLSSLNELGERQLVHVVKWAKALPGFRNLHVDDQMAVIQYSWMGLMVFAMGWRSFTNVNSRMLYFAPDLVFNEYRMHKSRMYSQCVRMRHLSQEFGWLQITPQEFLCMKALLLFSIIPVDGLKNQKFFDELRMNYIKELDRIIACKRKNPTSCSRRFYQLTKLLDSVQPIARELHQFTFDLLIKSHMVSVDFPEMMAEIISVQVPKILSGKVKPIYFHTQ

In the case of `CC(C)NC[C@@H](O)COc1ccc(CC(N)=O)cc1`, the Potency entry in assay [1], in [2], in [3], in assay [5], in [6] and in assay [7] was “inactive” each time. Further, the Potency entry in [8], in [9], in [10], in [11], in assay [12] and in assay [13] was “inactive” throughout. Moreover, the Potency entry in [14] and in assay [16] was “inactive” each time. For the same compound, the result in assay [4] and in assay [15] was inactive.

For `CN(C)C(=O)COC(=O)Cc1ccc(OC(=O)c2ccc(N=C(N)N)cc2)cc1`, the Potency result in assay [1], in assay [17], in assay [2], in assay [5], in assay [6] and in assay [7] was “inactive” each time. In addition, the Potency result in [8], in [9], in assay [10], in [11], in [12] and in assay [14] was “inactive” in each case. In addition, in assay [16], the Potency result was “inactive”. Also, the result in assay [4] and in assay [15] was inactive.

Regarding `Nc1ccc(C(=O)O)c(O)c1`, the Potency entry in assay [1], in assay [2], in assay [5], in assay [6], in assay [7] and in assay [8] was “inactive” in each case. In addition, the Potency entry in [10], in assay [11], in [12], in assay [13], in assay [14] and in assay [16] was “inactive” each time. The result in assay [18], in assay [4] and in assay [15] was inactive.

For `CC1(C)CCC[C@]2(C)[C@H]3CCO[C@]3(C)CC[C@@H]12`, the Potency result in assay [1], in [2], in [5], in [6], in [7] and in assay [8] was “inactive” throughout. Besides, the Potency result in [9], in assay [10], in [11], in assay [12], in [13] and in assay [14] was “inactive” throughout. Also, the Potency result in [16] was “inactive”. For the same compound, the compound was classed as inactive in [4] and in assay [15].

On to `NC(=S)NC(N)=S`, for which the Potency result in assay [1], in assay [3], in assay [5], in assay [6], in assay [7] and in assay [8] was “inactive” in each case. The Potency result in [9], in [10], in [11], in assay [12], in assay [13] and in [14] was “inactive” throughout. The outcome in assay [18], in assay [4] and in assay [15] was inactive.

Turning to `COc1cc(/C=C/c2ccccc2)oc(=O)c1`, the Potency entry in assay [1], in [2], in assay [3], in assay [5], in assay [6] and in [7] was “inactive” in each case. Moreover, the Potency entry in [8], in assay [9], in assay [10], in assay [11], in assay [12] and in [14] was “inactive” throughout. In [16], the Potency entry was “inactive”. Also, the compound was classed as inactive in [4] and in [15].

With `O=C(O)CN(CCN(CC(=O)O)CC(=O)O)CC(=O)O`, the activity change, negative = cytotoxicity was -0.833% [at 3.27 µM] in assay [1]; 0.439% [at 3.32 µM] in [17]; 2.74% [at 3.27 µM] in assay [2]; 0.548% [at 3.27 µM] in assay [6]; 3.78% [at 3.27 µM] in assay [9]; 9.65% [at 2.72 µM] in assay [12]. Besides, the cAMP activity change in assay [4] was -0.412% [at 3.27 µM]. Also, the figures for the activity change, negative = inhibition in [5] and in assay [8] were 1.34% [at 3.27 µM] and 7.88% [at 3.27 µM], respectively. The Potency in assay [7] was 9.7 nM (active). Besides, the viability change, negative = cytotoxic in assay [11] was -0.549% [at 2.72 µM]. Further, the activation in assay [13] is -0.839% [at 2.72 µM].

The values above are taken from PubChem BioAssay (Tox21).
